Measurements as given in PubChem BioAssay AID720490 (Broad Institute, 2013).
Results with a measured potency or affinity are listed apart. Activity calls are given as the source filed them.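 How the source made its calls: active means compound whose fitted half-maximal concentration for signal loss stays within twice its top tested dose in every run; inconclusive means runs not all active and not all inactive; inactive means every run inactive.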

Assay: reduction of Shn3 3'UTR firefly luciferase signal, dose response, Schnurri-3 inhibitor project, cell-based, Clone20 osteoblasts, cherry-pick, set 2 (AID 720490)
Details: Clone20 osteoblast Shn3 3'UTR firefly luciferase, 24 h; series mostly up to 35 µM

| Compound | outcome |
| --- | --- |
| CCOC(=O)c1cn(CC(=O)Nc2cccc(Cl)c2C)nn1 | inactive |
| CCN(CC)Cc1c(O)ccc2c1O/C(=C\C=C\c1ccccc1)C2=O | inactive |
| O=C1S/C(=C\c2ccc(N3CCOCC3)o2)C(=O)N1Cc1c(F)cccc1Cl | inactive |
| CCOC(=O)Cn1c(S(=O)(=O)Cc2ccccc2Cl)nc(-c2ccccc2)c1-c1ccccc1 | inactive |
